Measurements from PubChem BioAssay (Tox21).
Several values for one entry are separate records, joined by “and”; a condition that tells them apart may be missing. Identical values can stand only once. Records with an inconclusive call do not appear. Where a structure was tested more than once in an assay, its records may differ in their call. Activity calls are given as the source filed them. Calls come from the whole dose curve; as a rule, active = well fitted cell-killing curve with a large enough effect in the repeat runs; inconclusive = weak or mixed curves, or effect the other way; inactive = no such curve, though single readings can be large or run the other way.

experiment: qHTS assay for identifying genotoxic compounds that show differential cytotoxicity against isogenic chicken DT40 cell lines with known DNA damage response pathways - wild type cell line (AID 743012); details: DT40 wild type chicken cells viability, CellTiter-Glo, 40 h; series mostly up to 68.4 µM; note: nearly all actives have a fitted effect of over 60% in size
Text: U.S. Tox21 Program National Center for Advancing Translational Sciences [NCATS] NIH Chemical Genomics Center [NCGC] U.S. Environmental Protection Agency [EPA] National Institutes of Environmental Health Sciences [NIEHS] National Toxicology Program [NTP] U.S. Food and Drug Administration [FDA] Tox21 Assay Overview: DNA repair pathways play a critical role in cellular homeostasis by repairing DNA damage induced by endogenous processes and xenobiotics. Isogenic chicken DT40 cell lines deficient in different DNA repair pathways can be used to identify genotoxic compounds and aid in characterizing the nature of the DNA damage induced. Two DNA repair-deficient cell lines with disrupted genes, Rad54/Ku70 or Rev3, were used to screen the Tox21 10K compound library. Possible genotoxicity was based on the presence of a significant increase in cytotoxicity in one or more of the DNA repair-deficient cell lines compared to that observed in the parental DNA repair-proficient cell line. CellTiter Glo viability assay (Promega, Madison, WI) was used to measure cell viability in these cells after compound treatment. This assay includes the data from the wild type cell line.
Tox21 Assay Protocol Summary: 300 DT40 wild type cells in 5 uL/well were dispensed into white, solid-bottom 1536-well plates using a Multidrop Combi (ThermoFisher Scientific, Waltham, MA) dispenser. After the assay plates were incubated at 37 C/5% CO2 for approximately 0.5 hour, 23 nL of compounds dissolved in DMSO, positive controls or DMSO only was transferred into the assay plate by a pintool work station (Kalypsys, San Diego, CA). The assay plates were incubated at 37 C/5% CO2 for 40 hours. After 5 uL per well of CellTiter-Glo reagent was added into each well of the assay plates, the plates were incubated for 30 min at room temperature and the luminescence intensity of the plates was measured using a ViewLux (PerkinElmer, Shelton, CT) plate reader.
% is set by controls: 0 for no effect and ±100 for the full control effect; potency is the fitted concentration of half-maximal effect.

With C[C@@H]1O[C@@H](O[C@@H]2C=C3CC[C@@H]4[C@H](CC[C@]5(C)[C@@H](c6ccc(=O)oc6)CC[C@]45O)[C@@]3(C)CC2)[C@H](O)[C@H](O)[C@H]1O as the molecule, how does the Potency read?
The Potency was 0.127 µM (active).

For N#CSCSC#N, which Potency is on record?
Its Potency is 5.57 µM (active) and 1.21 µM (active).

With CC(C)OC(=O)C(O)(c1ccc(Cl)cc1)c1ccc(Cl)cc1 as the molecule, how does the Potency read?
Its Potency is 8.63 µM (active).

For Oc1ccc2ccc3cccc4ccc1c2c34, which Potency is on record?
The Potency was 30.6 µM (active).

For ClC1=C(Cl)C2(Cl)C3C(Cl)C(Cl)CC3C1(Cl)C2(Cl)Cl (stereo not given), which Potency is on record?
Its Potency is “inactive and 21.7 µM (active)”.

For CN(C)C(=S)S, which Potency is on record?
Its Potency is 1.36 µM (active) and 1.37 µM (active).

For Clc1ccc(COC(Cn2ccnc2)c2ccc(Cl)cc2Cl)cc1 (stereo not given), which Potency is on record?
The Potency was 7.5 µM (active) and 20.2 µM (active) and 15.3 µM (active).

For C[C@]12Cc3nonc3C[C@@H]1CC[C@@H]1[C@@H]2CC[C@@]2(C)[C@H]1CC[C@]2(C)O, which Potency is on record?
The Potency was 11.9 µM (active).

For C[C@]12CC[C@@H]3c4ccc(OC(=O)N(CCCl)CCCl)cc4CC[C@H]3[C@@H]1CC[C@@H]2O, which Potency is on record?
Its Potency is “inactive”.

Which Potency does the source give for C=CCC1=C(C)C(OC(=O)C2C(C=C(C)C)C2(C)C)CC1=O (stereo not given) here?
The Potency was 10.3 µM (active).

Which Potency does the source give for CC(C)[C@H](C(=O)O[C@H](C#N)c1cccc(Oc2ccccc2)c1)c1ccc(Cl)cc1 here?
Its Potency is 43.2 µM (active).

For CCCCCCCCCC[N+](C)(C)CCCCCCCCCC, which Potency is on record?
The Potency was 668 nM (active) and 433 nM (active).

Which Potency does the source give for C=CC(=O)OCCCCOC(=O)C=C here?
The Potency was 27.3 µM (active).

With CCOc1cc(C(C)(C)C)ccc1C1COC(c2c(F)cccc2F)=N1 (stereo not given) as the molecule, how does the Potency read?
The Potency was 26.3 µM (active).

Which Potency does the source give for CC(C)CCCCCOC(=O)c1ccccc1C(=O)OCCCCCC(C)C here?
Its Potency is “inactive”.

For CNC(C)Cc1ccc2c(c1)OCO2 (stereo not given), which Potency is on record?
Its Potency is “inactive”.

With N#CCCC(Br)(C#N)CBr (stereo not given) as the molecule, how does the Potency read?
Its Potency is 4.33 µM (active).

Which Potency does the source give for CC[C@H]1C[C@@H]2C[C@H]3c4[nH]c5ccc(OC)cc5c4CCN(C2)[C@@H]13 here?
Its Potency is 23.9 µM (active).

With CC(Cc1ccc(C(C)(C)C)cc1)CN1C[C@@H](C)O[C@@H](C)C1 (stereo not given in full) as the molecule, how does the Potency read?
The Potency was 9.69 µM (active).

Which Potency does the source give for CCC(C)c1cc([N+](=O)[O-])cc([N+](=O)[O-])c1OC(=O)C=C(C)C (stereo not given) here?
Its Potency is 21.7 µM (active).

For CC(C)C1CCC(Cc2ccc(Cl)cc2)C1(O)Cn1cncn1 (stereo not given), which Potency is on record?
Its Potency is 19.1 µM (active).

For CC(=O)O[C@H]1CC[C@@]2(C)C(=CC[C@@H]3[C@@H]2CC[C@]2(C)C(=O)CC[C@@H]32)C1, which Potency is on record?
Its Potency is “inactive”.

With CC(C)(O)c1cnn2c(-c3ccc(F)c(-c4c(F)cccc4C#N)c3)cnc2n1 as the molecule, how does the Potency read?
Its Potency is 48.6 µM (active).

Which Potency does the source give for Nc1ccc(Cc2ccc(N)c(Cl)c2)cc1Cl here?
The Potency was 74.4 µM (active).

With CC(C)CC(C)(c1ccc(O)cc1)c1ccc(O)cc1 as the molecule, how does the Potency read?
The Potency was “inactive”.

Which Potency does the source give for Oc1cc(Cl)c(Cl)c(Cl)c1 here?
Its Potency is “inactive”.

Which Potency does the source give for CN(C)C(=S)[S-].CN(C)C(=S)[S-].[Cu+2] here?
Its Potency is 14.9 µM (active).

Which Potency does the source give for CC(=O)c1cc(C(C)(C)C)cc2c1CCC2(C)C here?
Its Potency is “inactive”.

For O=C(CCCN1CCC2(CC1)C(=O)NCN2c1ccccc1)c1ccc(F)cc1, which Potency is on record?
Its Potency is 29.8 µM (active).

Which Potency does the source give for O=C/C(Cl)=C(/Cl)C(=O)O here?
The Potency was 17.2 µM (active).

Which Potency does the source give for Cc1cc(C(C)(C)c2cc(C)c(O)c(C)c2)cc(C)c1O here?
The Potency was 52.7 µM (active).

For C1CCC2CCCCC2C1 (stereo not given), which Potency is on record?
The Potency was “inactive”.

For CCOP(=S)(OCC)OC(Cl)C(Cl)(Cl)Cl (stereo not given), which Potency is on record?
Its Potency is “inactive”.

For CCCCCCCCCCCCCCCC[n+]1ccccc1, which Potency is on record?
The Potency was 427 nM (active) [middle of 4 runs].

Which Potency does the source give for CCc1nn(C)c(C(=O)NCc2ccc(C(C)(C)C)cc2)c1Cl here?
The Potency was 0.077 µM (active).

Which Potency does the source give for C[C@H]1O[C@@H](O[C@H]2[C@@H](O)C[C@H](O[C@H]3[C@@H](O)C[C@H](O[C@H]4CC[C@@]5(C)[C@H](CC[C@@H]6[C@@H]5CC[C@]5(C)[C@@H](C7=CC(=O)OC7)CC[C@]65O)C4)O[C@@H]3C)O[C@@H]2C)C[C@H](O)[C@@H]1O here?
The Potency was 422 nM (active) and 388 nM (active).

Which Potency does the source give for c1ccc2cc3c(cc2c1)-c1cccc2cccc-3c12 here?
Its Potency is “inactive”.

For CCN, which Potency is on record?
The Potency was “inactive”.

Which Potency does the source give for C[C@@H]1O[C@@H](O[C@H]2C[C@@H](O)[C@]3(CO)[C@H]4[C@H](O)C[C@]5(C)[C@@H](C6=CC(=O)OC6)CC[C@]5(O)[C@@H]4CC[C@]3(O)C2)[C@H](O)[C@H](O)[C@H]1O here?
The Potency was 2.11 µM (active) and 1.88 µM (active) and 1.3 µM (active).

Which Potency does the source give for Clc1ccc(CCC(Cn2ccnc2)Sc2c(Cl)cccc2Cl)cc1 (stereo not given) here?
Its Potency is 12.7 µM (active).
